Laboratory results taken from PubChem BioAssay AID1730 (National Center for Advancing Translational Sciences (NCATS), 2009).
Inconclusive results are not listed. Where a call stands in place of a potency, no number is given. Active and inactive are the calls of the source. Calls follow the shape of the dose curve; as a rule, active = well fitted inhibition curve with a large enough effect; inconclusive = small, poorly fitted or top-dose-only effect; inactive = no such curve, though single readings can be large or run the other way.

Experiment: Counterscreen Assay for Inhibitors of the ERK Signaling Pathway using a Homogeneous Screening Assay
Settings: AlphaScreen bead counterscreen in cell lysate, 5 h; series mostly up to 45.6 µM
Excerpt: qHTS Assay for Inhibitors of the ERK Signaling Pathway using a Homogeneous Screening Assay
NIH Chemical Genomics Center [NCGC]
NIH Molecular Libraries Screening Centers Network [MLSCN]
Assay Submitter (PI): Dr. Wei Zheng, NCGC/NIH
The Ras/extracellular-signal-regulated kinase (ERK) mitogen activated protein (MAP) kinase signaling pathway (ERK1/2 cascade) plays is a key role in transmitting signals from the cell surface to the nucleus (Nishida and Gotoh 1993; Chang and Karin, 2001). The cascade is initiated by the small G-protein Ras, which recruits Raf […], where activation occurs. Alternatively, this pathway can be activated by elevating intracellular cAMP.
Activation of the ERK pathway is essential in increased cell division and cell survival. Sustained and constitutive activation of the ERK pathway, however, has been linked to uncontrolled cell proliferation, increased cell survival, and tumor progression. Thus, the ERK has been as an attractive target for cancer chemotherapy in the past few years (Sebolt-Leopold and Herrera, 2004). Given its physiological and pathological importance, assessment of ERK phosphorylation has been broadly performed in both basic research and drug discovery. Most assays for the measurement of ERK phosphorylation use the antibody-based detection methods, such as western blot and ELISA. These assays require multiple reagent additions with cell wash steps and are not suitable for high-throughput screening.
The current cell-based ERK phosphorylation assay was performed using AlphaScreen platform. AlphaScreen is a two bead-based proximity-dependent chemical energy transfer luminescent assay platform. The assay reagents (ERK SureFire(TM) kit) were supplied from TGR BioSciences (Australia). In the presence of specific antibodies, phosphorylated ERK will bring "donor" and "acceptor" beads to a proximity range (<200 nm), and subsequently lead a chemical luminescent reaction upon exciting donor beads with 680 nm laser. To exclude the assay-related false positives, we used a biotinylated rabbit IgG to perform a counter-screen. The biotinylated antibody mimics the phosphorylated ERK1/2 for bringing streptavidin coated beads and protein-A coated beads to a proximity range for the AlphaScreen detection.
NCGC Assay Protocol Summary:
Biotinylated rabbit IgG was used to perform a counter-screen in the context of an AlphaScreen assay kit provided by PerkinElmer. Data were normalized to the controls for basal activity (DMSO only) and 100% activation (25 nM IgG). AC50 values were determined from concentration-response data modeled with the standard Hill equation.
(1) Seed 4 ul/well of resuspended frozen HEK293 cells containing 2000 cells in white 1536-well plates for overnight with 1% FBS at 37C under a humidified atmosphere containing 5% CO2 and 95% air.
(2) Add 23 nL compounds in DMSO solution. The final titration was 0.6 nM to 46 uM.
(3) Incubate at 37C for 30 min.
(4) Dispense 0.5uL vasopressin (25 nM in final)
(5) Incubate at 37C for 5 min.
(6) Dispense 0.5uL of 1:2 diluted 5x lysis buffer.
(7) Incubate at 37C for 10 min.
(8) Dispense 1.5uL of mixture of activation buffer and reaction buffer with AlphaScreen beads (streptavidin donor beads and protein-A acceptor beads, 10 ng/well for each).
(9) Incubate at room temperature for 5 hr.
(10) Detect the assay plate in an EnVision plate reader (PerkinElmer) using the AlphaScreen detection mode.
Keywords: ERK, MEK, type-1 vasopressin receptors, homogenous, cell-based kinase assay, MLSMR, MLSCN, NIH Roadmap, qHTS and NCGC
In the case of `CCOC(=O)c1ccc(NC(=O)c2ccc(C)c(S(=O)(=O)N3CCOCC3)c2)cc1`, the Potency is reported as “inactive”.
In the case of `O=C1c2ccccc2C(=O)c2c1cccc2N1CCCC1`, the Potency is reported as 10 µM (active).
For `CCCCOc1cc(CC2CNC(=O)N2)ccc1OC` (stereo not given), the Potency was “inactive”.
In the case of `Cc1cccc(CNc2ncnc3ccc(-c4cccc(NS(C)(=O)=O)c4)cc23)c1`, the Potency is reported as “inactive”.
In the case of `C/C(=N\Nc1nnc(-c2ccccc2)c(-c2ccccc2)n1)c1cccc([N+](=O)[O-])c1`, the Potency is reported as “inactive”.
In the case of `CC1(C)OC(c2ccccc2)=C/C(=C/C=C2C(=O)c3ccccc3C2=O)O1`, the Potency is reported as 2.24 µM (active).
With `COc1ccc(N=C2C(=Nc3ccc(OC)cc3)N(c3ccc(OC)cc3)C(=S)N2C)cc1` the Potency was 4.47 µM (active).
In the case of `Cc1sc2ncnc(Sc3nnnn3-c3ccc(Cl)cc3)c2c1C`, the Potency is reported as “inactive”.
For `O=C(c1cccs1)c1no[n+]([O-])c1C(=O)c1cccs1`, the Potency was “inactive”.
In the case of `CN(C)c1ccc(Nc2c3c4c(cccc4n(C)c2=O)C(=O)c2ccccc2-3)cc1`, the Potency is reported as 3.16 µM (active).
In the case of `c1ccc(Oc2nc(NCc3ccco3)nc(NCc3ccco3)n2)cc1`, the Potency is reported as “inactive”.
In the case of `CS(=O)(=O)Nc1cccc(-c2ccc3ncnc(Nc4ccc(F)cc4)c3c2)c1`, the Potency is reported as “inactive”.
For `Nc1nc2c3ccccc3nc(C3CC3)n2n1`, the Potency was “inactive”.
With `c1ccc(Nc2ncnc3sc4c(c23)CCC4)cc1` the Potency was “inactive”.
In the case of `CCOc1ccc(/C(O)=C2/C(=O)C(=O)N(c3ncccn3)C2c2ccccc2)cc1` (stereo not given), the Potency is reported as “inactive”.
In the case of `Cc1noc(NS(=O)(=O)c2ccc(NC(=O)COc3ccc(Cl)cc3Cl)cc2)c1C`, the Potency is reported as “inactive”.
With `C=C[C@@]1(C)CC(=O)[C@@]2(O)[C@@]3(C)[C@@H](O)CCC(C)(C)[C@@H]3[C@H](OC(=O)CCN(C)C)[C@H](OC(C)=O)[C@@]2(C)O1` the Potency was “inactive”.
With `COC(=O)Cc1c(C)c2ccc(OC(=O)c3ccco3)cc2oc1=O` the Potency was “inactive”.
In the case of `CS(=O)(=O)CCNCc1nc(-c2ccc3ncnc(Nc4ccc(OCc5cccc(F)c5)c(Cl)c4)c3c2)cs1`, the Potency is reported as “inactive”.
In the case of `COc1ccc(CC(=O)Nc2cccc(-c3nnc(-c4cccc(C)c4)o3)c2)cc1OC`, the Potency is reported as “inactive”.
In the case of `COC(=O)c1cc(-c2ccc(OC)c(OC)c2)on1`, the Potency is reported as “inactive”.
With `CCOC(=O)Cc1csc(NC(=O)CSc2ncnc3c2cnn3-c2ccc(OC)cc2)n1` the Potency was “inactive”.
With `COc1ccc(C(=O)OC(COc2ccccc2)Cn2ccnc2)cc1` (stereo not given) the Potency was “inactive”.
For `Cc1ccc(NNc2c(C)nc3ccccc3nc2=O)cc1`, the Potency was “inactive”.
With `N#CC(C#N)=c1ccc2c(c1)N1C3=C(CCCC3)CC3CCCCC31N=2` (stereo not given) the Potency was 4.47 µM (active).
